In PubChem BioAssay (Tox21):
Results filed as inconclusive are left out. Activity calls are given as the source filed them. Unless noted, calls come from the whole dose curve; as a rule, active = well fitted curve in the direction sought with a large enough effect in the repeat runs; inconclusive = weak or mixed curves; inactive = no such curve, though single readings can be large; an effect the other way counts as inactive or inconclusive.

Assays:
[1] = qHTS assay for small molecules that induce genotoxicity in human embryonic kidney cells expressing luciferase-tagged ATAD5 - cell viability (AID 651634; calls by dose curve; note: nearly all actives have a fitted effect of over 25% in size)
Summary of the method: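 Seeding of 2,000 HEK293T ATAD5-luciferase cells per well preceded pin-tool compound transfer. Plates sat 15.5 hr at 37C under 5% CO2, then fluorescence was read after 30 min with CellTiter-Fluor.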

[2] = qHTS assay for small molecule disruptors of the mitochondrial membrane potential - cell viability (AID 720634; calls by dose curve;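 note: human HepG2 liver cancer cells; series mostly up to about 83 µM; nearly all actives have a fitted effect of over 20% in size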)
Summary of the method: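 Measuring cytotoxicity alongside mitochondrial potential, the screen quantified ATP by luminescence in HepG2 cells after 1 hr compound incubation and a 30 min room-temperature CellTiter-Glo step.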

[3] = qHTS assay to test for compound auto fluorescence at 590 nm (red) in HepG2 cells (AID 720674)
Summary of the method: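 Red autofluorescence (Ex/Em 540/590 nm, Rose Bengal sodium equivalents) was measured in HepG2 cells, 2,000 per well in MEM plus 10% FBS, plated overnight at 37 C. Readings were taken 1 hr after adding 23 nL compound or DMSO, at 37 C and 5% CO2.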

[4] = qHTS assay to test for compound auto fluorescence at 460 nm (blue) in HEK293 cells (AID 720678)
Summary of the method: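 Measured: blue fluorescence (Ex 405/Em 460 nm) of compound-treated HEK293 cells, incubated overnight at 37C with 5% CO2 and scaled to triamterene equivalents.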

[5] = qHTS assay to test for compound auto fluorescence at 590 nm (red) in HEK293 cells (AID 720679)
Summary of the method: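 Using HEK293 cells at 2,000 per well, the screen added 23 nL of each compound after cell attachment and incubated overnight (37C, 5% CO2). The plate reader then captured red-label fluorescence, Ex/Em 540/590nm.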

[6] = qHTS assay to test for compound auto fluorescence at 460 nm (blue) in HEK293 cell free culture (AID 720681)
Summary of the method: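 Blue fluorescence (Ex 405/Em 460 nm, triamterene-equivalent) was read immediately after pin transfer of compound or DMSO into medium (DMEM, 10% FBS) without cells.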

[7] = qHTS assay to test for compound auto fluorescence at 535 nm (green) in HEK293 cell free culture (AID 720682)
Summary of the method: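 No cells present: wells hold DMEM supplemented with 10% FBS, into which compound or vehicle is pinned. Green emission is then recorded (485 nm excitation, 535 nm emission) and scaled to fluorescein.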

[8] = qHTS assay to test for compound auto fluorescence at 590 nm (red) in HEK293 cell free culture (AID 720683)
Summary of the method: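 Red-channel autofluorescence of compounds in culture medium (DMEM, 10% FBS), no cells, measured at 540/590 nm. Rose Bengal sodium is the reference fluorophore for equivalence.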

[9] = qHTS assay to test for compound auto fluorescence at 590 nm (red) in HepG2 cell free culture (AID 720684)
Summary of the method: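 Plate contents were MEM with 10% FBS plus test compound or DMSO, no cells. Fluorescence was recorded with 540 nm excitation and 590 nm emission.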

[10] = qHTS assay to test for compound auto fluorescence at 460 nm (blue) in HepG2 cell free culture (AID 720685)
Summary of the method: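 Compound (23 nL) or DMSO pinned into cell-free MEM with 10% FBS; blue fluorescence read at 405/460 nm excitation/emission, expressed as auto-fluorescence equivalency to triamterene.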

[11] = qHTS assay to test for compound auto fluorescence at 535 nm (green) in HepG2 cell free culture (AID 720686)
[12] = qHTS assay to test for compound auto fluorescence at 460 nm (blue) in HepG2 cells (AID 720687)
Summary of the method: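 Blue-channel autofluorescence (Ex/Em 405/460 nm, triamterene-equivalent) was measured after 1 hr compound exposure at 37 C, 5% CO2. Cells were HepG2, plated overnight at 37 C in MEM plus 10% FBS.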

[13] = biological target: Glucocorticoid receptor (Homo sapiens) (UniProt P04150); assay: qHTS assay to identify small molecule agonists of the glucocorticoid receptor (GR) signaling pathway (AID 720691; active = well fitted activation curve with a large enough effect in the signal ratio in the repeat runs, not every such curve was filed as active; the % refers to the signal ratio)
Summary of the method: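 Reporter read-out: fluorescence intensity following 2 h room-temperature LiveBLAzer B/G FRET substrate loading. Prior step: GR-bla HeLa cells held 4 h, then treated 18 h at 37 C.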

[14] = biological target: Glucocorticoid receptor (Homo sapiens) (UniProt P04150); assay: qHTS assay to identify small molecule antagonists of the glucocorticoid receptor (GR) signaling pathway (AID 720692; active = well fitted inhibition curve with a large enough effect in the signal ratio in the repeat runs, not every such curve was filed as active; the % refers to the signal ratio)
Summary of the method: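 Dexamethasone (5 nM final) stimulated a stably integrated GRE-beta-lactamase reporter in HeLa cells during 18 h co-incubation with compounds; signal was quantified as fluorescence intensity of B/G FRET substrate after 2 h.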

[15] = qHTS assay for small molecules that induce genotoxicity in human embryonic kidney cells expressing luciferase-tagged ATAD5 (AID 651632); note: nearly all actives have a fitted effect of over 15% in size
Summary of the method: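 Reporter cells (HEK293T) express luciferase-tagged ATAD5, a protein that accumulates after DNA damage. Treat 16 hr at 37C/5% CO2, add Amplite, wait 30 min at RT, and read luminescence.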

[16] = qHTS assay for small molecule agonists of the p53 signaling pathway - cell viability (AID 651633; calls by dose curve;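 note: p53RE-bla HCT reporter cells with a stable beta-lactamase p53 reporter; series mostly up to about 83 µM; nearly all actives have a fitted effect of over 30% in size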)
Summary of the method: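 Viability counter-read: CellTiter-Glo luminescence (30 min, room temperature) in the same p53RE-bla plates. These plates had been exposed to compounds for 16 h at 37 C.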

[17] = qHTS assay for small molecule disruptors of the mitochondrial membrane potential (AID 720635)
Summary of the method: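 Mitochondrial membrane potential tracked with Mito-MPS dye, red aggregates (ex 540/em 590 nm) against green monomers (ex 490/em 535 nm). Compound treatment 1 hr at 37C, dye 30 min in HepG2.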

[18] = qHTS assay to test for compound auto fluorescence at 535 nm (green) in HepG2 cells (AID 720675)
[19] = qHTS assay to test for compound auto fluorescence at 535 nm (green) in HEK293 cells (AID 720680)
% is set by controls: 0 for no effect and ±100 for the full control effect.

Glucocorticoid receptor (Homo sapiens), sequence (P04150 whole entry, looked up): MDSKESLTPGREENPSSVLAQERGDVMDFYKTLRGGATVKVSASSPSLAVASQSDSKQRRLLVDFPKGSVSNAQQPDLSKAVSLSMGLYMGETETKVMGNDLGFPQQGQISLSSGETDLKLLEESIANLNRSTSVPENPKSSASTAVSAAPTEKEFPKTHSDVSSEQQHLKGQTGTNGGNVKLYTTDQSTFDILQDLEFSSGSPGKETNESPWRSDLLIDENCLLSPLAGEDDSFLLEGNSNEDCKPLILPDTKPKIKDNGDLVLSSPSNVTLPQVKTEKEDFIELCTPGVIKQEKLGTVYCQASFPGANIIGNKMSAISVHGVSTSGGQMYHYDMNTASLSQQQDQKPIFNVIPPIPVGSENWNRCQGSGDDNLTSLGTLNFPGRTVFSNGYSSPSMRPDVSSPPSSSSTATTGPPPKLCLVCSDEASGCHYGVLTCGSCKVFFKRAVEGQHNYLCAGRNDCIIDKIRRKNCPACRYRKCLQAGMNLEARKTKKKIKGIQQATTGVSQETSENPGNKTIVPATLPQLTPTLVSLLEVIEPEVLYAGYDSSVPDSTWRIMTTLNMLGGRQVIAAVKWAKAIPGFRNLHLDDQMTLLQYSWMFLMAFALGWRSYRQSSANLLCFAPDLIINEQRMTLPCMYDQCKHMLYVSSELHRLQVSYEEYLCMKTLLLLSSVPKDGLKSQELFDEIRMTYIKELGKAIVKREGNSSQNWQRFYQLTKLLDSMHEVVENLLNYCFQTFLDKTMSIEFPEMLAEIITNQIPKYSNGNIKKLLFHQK

Cc1ccccc1OCC(=O)O
inactive: outcome [1] | outcome [2] | outcome [3] | outcome [4] | outcome [5] | outcome [6] | outcome [7] | outcome [8] | outcome [9] | outcome [10] | outcome [11] | outcome [12] | Potency [13] | outcome [14]

N#Cc1ccccc1C#N
inactive: Potency [15] | outcome [16] | outcome [2] | Potency [17] | outcome [3] | outcome [18] | outcome [4] | outcome [5] | outcome [19] | outcome [6] | outcome [7] | outcome [8] | outcome [9] | outcome [10] | outcome [11]

N=C(N)N1CCc2ccccc2C1
inactive: Potency [15] | Potency [17] | outcome [3] | outcome [18] | outcome [4] | outcome [5] | outcome [6] | outcome [7] | outcome [8] | outcome [9] | outcome [10] | Potency [13] | outcome [14]

N=C(N)S(=O)O
inactive: outcome [1] | outcome [2] | Potency [17] | outcome [3] | outcome [18] | outcome [5] | outcome [19] | outcome [6] | outcome [7] | outcome [8] | outcome [9] | outcome [10] | outcome [12]

CCCCCCCCS(=O)(=O)O
inactive: Potency [15] | outcome [1] | outcome [2] | Potency [17] | outcome [3] | outcome [18] | outcome [4] | outcome [5] | outcome [19] | outcome [6] | outcome [7] | outcome [8] | outcome [9] | outcome [10] | outcome [11] | outcome [12]

CC(C)(C)C(=O)CCc1ccc(Cl)cc1
inactive: outcome [16] | outcome [1] | outcome [2] | Potency [17] | outcome [3] | outcome [18] | outcome [5] | outcome [19] | outcome [6] | outcome [7] | outcome [9] | outcome [10]

CC1=C(O)C(=O)CO1
inactive: Potency [15] | outcome [1] | outcome [2] | outcome [3] | outcome [18] | outcome [4] | outcome [5] | outcome [19] | outcome [6] | outcome [7] | outcome [8] | outcome [9] | outcome [10] | outcome [11] | outcome [12]

O=C(O)Cc1c(Cl)ccc(Cl)c1Cl
inactive: outcome [16] | outcome [1] | outcome [2] | outcome [3] | outcome [18] | outcome [4] | outcome [5] | outcome [19] | outcome [6] | outcome [7] | outcome [8] | outcome [9] | outcome [10] | outcome [12]

CC/C=C\CCCCCCCCCCOC(C)=O
inactive: Potency [15] | outcome [2] | Potency [17] | outcome [3] | outcome [18] | outcome [4] | outcome [5] | outcome [19] | outcome [6] | outcome [7] | outcome [8] | outcome [9] | outcome [10] | outcome [11] | outcome [12] | outcome [14]

O=C(CCBr)N1CCN(C(=O)CCBr)CC1
inactive: Potency [15] | outcome [16] | outcome [1] | outcome [3] | outcome [18] | outcome [4] | outcome [5] | outcome [19] | outcome [6] | outcome [7] | outcome [8] | outcome [9] | outcome [10] | outcome [11] | outcome [14]

CCCCN1C(=O)c2ccccc2C1=O
inactive: Potency [15] | outcome [16] | outcome [2] | outcome [3] | outcome [4] | outcome [5] | outcome [19] | outcome [6] | outcome [7] | outcome [9] | outcome [10] | outcome [11] | Potency [13] | outcome [14]

CCCCNCC
inactive: outcome [16] | outcome [1] | outcome [2] | Potency [17] | outcome [3] | outcome [18] | outcome [5] | outcome [19] | outcome [6] | outcome [7] | outcome [8] | outcome [9] | outcome [10] | outcome [11] | outcome [14]

CC(C)(C)c1ccc(N)cc1
inactive: Potency [15] | outcome [16] | Potency [17] | outcome [3] | outcome [18] | outcome [5] | outcome [19] | outcome [6] | outcome [7] | outcome [8] | outcome [9] | outcome [10] | outcome [11] | Potency [13]

CCC(=O)OCCOc1ccccc1
inactive: Potency [15] | outcome [16] | outcome [1] | outcome [3] | outcome [4] | outcome [5] | outcome [19] | outcome [6] | outcome [7] | outcome [9] | outcome [10] | outcome [12]

C=CCCCCCCCCCCCCCC
inactive: outcome [1] | outcome [2] | fluorescence, relative to Rose Bengal [3] -0.0589% [at 18.6 µM] | fluorescence, % of fluorescein control [18] -0.0523% [at 18.6 µM] | fluorescence, % of triamterene [4] 0.0937% [at 18.6 µM] | fluorescence, % of fluorescent control [5] 0.0885% [at 18.6 µM] | fluorescence, % of fluorescein [19] -0.003% [at 18.6 µM] | fluorescence, % of fluorescent control [6] 0.006% [at 18.6 µM] | activity change [7] 0.0547% [at 18.6 µM] | fluorescence, % of fluorescent control [8] -0.342% [at 18.6 µM] | fluorescence, % of Rose Bengal [9] 0.0019% [at 18.6 µM] | fluorescence, % of fluorescent control [10] -0.0168% [at 18.6 µM] | fluorescence, % of fluorescein control [11] 0.0254% [at 18.6 µM] | outcome [14]

NNC(=O)OCc1ccccc1
inactive: Potency [15] | outcome [16] | outcome [2] | Potency [17] | outcome [3] | outcome [18] | outcome [4] | outcome [5] | outcome [19] | outcome [6] | outcome [7] | outcome [8] | outcome [9] | outcome [10] | outcome [11] | outcome [12]
